Drawing on PubChem BioAssay AID1159506 (National Center for Advancing Translational Sciences (NCATS), 2015), this text covers seed-corrected z-score for 85 sequences.

Whole data set: some 59,000 sequences, median the read-out near -0.00055, cut for the lowest 2% near -2. Many of the other results were omitted from the sample, so the lowest values are more common in it than they were.

The assay in a line: Identification of proteins required for the processing of the EWS-FLI1 nascent transcript.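 Further: robust z of luciferase light less the median z of siRNAs with the same seed.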 Particulars: TC32 Ewing sarcoma NR0B1-luc vs CMV-luc (EWS-FLI1 target promoter against control promoter), 48 h; screened at 20 nM (by protocol). Summed up: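 Readout: OneGlo luminescence, 48 h post-transfection, TC32-NR0B1-luc vs TC32-CMV-luc in parallel. siRNA 20 nM final, RNAiMax lipid, 600 cells/well; z-score-MAD transformed, then seed-adjusted.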
Regarding UGCCCAUCCACAUUGUCCU against REXO1, the seed-corrected z-score is -0.116. In the case of UACCUAUUUAGCAUAUUGG against GRIN2B, the seed-corrected z-score was 1.13. For UCUACUUCUGUGGAUACUC against TALDO1, the seed-corrected z-score was 0.332. For UCAAUGACAGCUAAUAGCC against ARL13A, the seed-corrected z-score is -1.36.

Take UGUAGACAAAGUACUGGGC against CNTN2: the seed-corrected z-score worked out at -0.261. For AUAGCUGCGAACAAAGGCC against ZNF404 the value was -6.09; for AUCGUGCAAGGUGUUCUCC against BFSP2, 0.341; for UGCAUGCUCAUUAAGUUCC against TUBE1, -0.26. For the sequence UGGUCAAUCUGUUCAAUGG against C16orf70, the seed-corrected z-score is -13.9. For UUUAGAGCGAGUGGUUAGC against PPHLN1 the value was 0.884; for UUACGUUCAACCUUAGAUC against PHLPP1, 0.355; for UUUUAUUCCCUGUAUCAUG against ZNF619, -2.89. Turning to UACCGUGACAAAAUAAGUG against LOC728175, the seed-corrected z-score is 0.818. UAAGUCAGGAUAUUCGCUC against CRELD2 gave a seed-corrected z-score of -1.22. AAUGGUAUCAUUCACCUUG against RPS4X yielded a seed-corrected z-score of 1.54. Sequence ACCGUUAAAACAAGCUUCG against NBAS showed a seed-corrected z-score of 0.0519.

As for ACAGUGGUGAGUUAUCUCA against CDC42, the seed-corrected z-score is -2.8. For UCUGUUCGAAAGUCAAAGC against SRBD1 the value was -0.955; for UUUUUAAUGCCUUAUAGUC against TTLL13P, 1.17; for AUCUUGGACAGUAUCAGCC against IQCF1, -2.36.

Turning to UGUAGAAUGAGUAGGCGGC against NMT2, the seed-corrected z-score was -0.0232.

AGAGUGUAAUGAGUCUUUG against SCAPER returned a seed-corrected z-score of 0.141. In turn, AUCCUUCUUGAAGUCGGCG against OAF showed a seed-corrected z-score of 2.26. UAAAUAGCAGCAUCUACUC against PPM1E gave a seed-corrected z-score of 0.41. UCUGGUAUCAGAAAGUUCG against BBS7 had a seed-corrected z-score of -0.128. UCAAGUACAUUGCAGUUUG against PDK1 had a seed-corrected z-score of -0.235. The sequence UCUUUGCCUAGUGUGGUUU against TAF9 had a seed-corrected z-score of -0.576. Turning to UGGAUUGUAACCUUUCAUC against EIF2B5, the seed-corrected z-score was -0.151. For UGAUGGUCACAAUCCUCUC against PCBP3, the seed-corrected z-score is -2.79. In the case of UUGGGAGCGAUAACACGAC against C19orf53, the seed-corrected z-score is -0.418. The sequence UUGAGUGCAAAGGCUUGUC against SLC25A12 had a seed-corrected z-score of 1.4. The sequence UUCGCUUAACAUGCUCUCC against SKIL displayed a seed-corrected z-score of -1.15.

In turn, UUUGGAGCUUGGGAAUUGC against ARHGAP27 displayed a seed-corrected z-score of -0.993. For UCAAUGAUCUCGAUGAUGA against PLEC the value was -0.0712; for UGUGUGAGCAUGAAGCGAG against SSNA1, 0.0225; for UUAACGUCCACCACCAGAG against TYMP, -0.582. As to UGUUGUCAAAACCACUGCC against CTBP1, the seed-corrected z-score was -1.98. Sequence AAAAGGACUAUGUACAGCC against SNRPB registered a seed-corrected z-score of -3.37. The sequence AAUACAAUGAGGAUGUUGC against MCHR2 displayed a seed-corrected z-score of -0.242.

As for UAAGCACACACAAUGGUAC against DLK2, the seed-corrected z-score is 0.0903. As to UACUGAGUAGUAGUUGGGC against DISP3, the seed-corrected z-score was -2.25.

As for UUCGCUGAAAAGAAACUGG against PHRF1, the seed-corrected z-score is -0.139.

In the case of UCCCAACCCAGUCAUAACC against BEST3, the seed-corrected z-score came to 0.332. As for UUUAUGCUGAGUCCCAUAG against APBB1IP, the seed-corrected z-score is -2.98. In the case of AAUGUAGUAAAUGCAAGUU against C3orf79, the seed-corrected z-score was -0.0591. For UAGGUAGAAGUGAUUGUUC against ZFAND4 the value was 0.956; for CAAGUUUUUAUUAUCCUGC against EPHA10, -0.0524; for UGCUGAAACCUUGAUGUGC against CRTC3, 1.11. As for UUGCUCACAAUAAAAUAGC against GPR89A, the seed-corrected z-score is -0.56. For UUUGUUCCUUUUCGAGUUC against CCDC127, the seed-corrected z-score was 2.99. UAGCCUAGGAGAUACAUCG against COPB2 came in with a seed-corrected z-score of -3.63.

In turn, UAAAGGGUUGUGGGAAAUG against LRRC30 displayed a seed-corrected z-score of -1.26. Take UGCUGUUAGUUUGUGAUGC against LOC729254: the seed-corrected z-score is 0.247. For UUUCGUAAUAUGCGGCCUC against ASPA the value was -0.032; for UCAGGUAGCAGAGUACUGC against IL22RA1, -0.631.

Sequence UCCAUGGUACUUCUUAUGC against TMEM127 showed a seed-corrected z-score of -2.9. For UCAUUUUCCUCAUAGGUGC against LAMB2, the seed-corrected z-score is -0.564.

As to UACAAGAUUAUAGGCGGUC against TRAPPC11, the seed-corrected z-score was determined as 0.0691. As for UUAUCACCCAUAGGAGCCU against LOC400965, the seed-corrected z-score is 0.18. In the case of UAUGAUUAAGAAUGAAACC against OR6C1, the seed-corrected z-score came to 0.426. For AAGUGGAACCGAUACUUCC against SPDYE14P, the seed-corrected z-score was determined as -0.205.

With UCGUAGGCAAGGUAAGUAG against MUCL1, the seed-corrected z-score stood at -0.0888. Sequence UAUUUCUCGAUUAUCUUCA against ICA1L came in with a seed-corrected z-score of -1.21.

Turning to UCAUCAUCAAUCACGGACG against BAP1, the seed-corrected z-score is -2.03. For UUUGCGACAAAACAGUUUG against DEPTOR the value was 0.125; for UCUGUUCGAUCAUCCGUGC against ACP6, -0.281; for ACACGGGCAAUGGAUUUCC against RPL35, -0.426. For UCUUCGUUCUUGUCGAUCU against MED15 the value was 2.07; for AUGAGUUUAAAGUACAAAG against TBC1D3G, -0.961; for UGUAGGUGUAGGCUGUUCG against RFX2, -4.23. For UAGGGUGAGAAUAGACAGG against PEX11B the value was 0.764. As for UACAUAGUAAACUCGCCCG against ITCH, the seed-corrected z-score worked out at 0.22. UAUCUGGUAUGCUACGUCC against CCDC7 registered a seed-corrected z-score of 0.683. For UCCCGGUACAUGUUGUGGG against RPL18A the value was -2.34. UCUUCAUUAGCUUCUUCAC against PLCXD2 had a seed-corrected z-score of 0.44. Sequence UUCGAUCAAAAUACAAGGC against GLDN showed a seed-corrected z-score of -0.856. In turn, UUAGAGUUGGUGAUGAGCA against GALK1 returned a seed-corrected z-score of 1.7.

UAGCUGUCGAACACCCAGG against PDDC1 showed a seed-corrected z-score of 1.63.

The sequence UCAAUUACACCCUCAUUUG against SRSF6 displayed a seed-corrected z-score of -2.18.

For the sequence AAAUAUCCCAUAAUCAGUG against LYZ, the seed-corrected z-score was -0.541. For UUCCGCAGCAAUGAUAGGC against TMEM132D the value was -0.636; for UUCUCUAGGAUGGAAAACC against LOC728752, 0.253. For UUCAGCACCACGCAGUUGC against C12orf65 the value was 0.924.

Consider UGUUUGACCAUUCCGUAUC against VRK1, for which the seed-corrected z-score is 0.29. For UCUAUGUCUCAGGUACUGC against CCDC15 the value was 0.12.
